Results reported in the supplement of paper PMC4380459.

Each compound was assayed on tubulin (bovine brain) (assay: tubulin polymerization end-point dOD, fold change relative to DMSO vehicle; higher = more polymerization (stabilization)). Details: 50 µM; 60 min; 37 °C.
In short: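 In 384-well plates, compound at a final 50 μM in 0.5% DMSO was assembled on ice with bovine brain tubulin (4 mg/ml in G-PEM buffer) from the Cytoskeleton HTS-Tubulin polymerization kit, then read at 340 nm every minute for 1 hour at 37°C in a Tecan reader. Each value is the end-point change in optical density as percent fold change versus DMSO vehicle, scaled per run by the means and standard deviations of DMSO and reference-control wells.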
With `Cc1cnc(C(=O)Nc2ncc(Cc3ccc(C#N)cc3)s2)cn1` the “tubulin polymerization end-point dOD” value was -30.4%. With `COc1cc(CNc2ccc(Br)cc2)cc(OC)c1OC` the “tubulin polymerization end-point dOD” value was -37.3%. In the case of `CS(=O)(=O)c1ccc(C(=O)Nc2ncc(Cc3cccc(Cl)c3Cl)s2)cc1`, the “tubulin polymerization end-point dOD” value is reported as -8.57%. For `Cc1ccc2cc(C)c3nn(CCNC(=O)c4cccnc4)c(=O)n3c2c1`, the “tubulin polymerization end-point dOD” value was -40.4%. In the case of `COc1ccccc1NC(=O)CSc1nnc(-c2cccnc2)n1-c1ccccc1C`, the “tubulin polymerization end-point dOD” value is reported as -57.2%. With `Cc1ccc(/C=N\NC(=O)c2cccc(Cl)c2)cc1` the “tubulin polymerization end-point dOD” value was 3.13%. `Cc1ccc(NC(=O)CSc2nc3cc4c(cc3cc2C#N)OCCO4)c(C)c1` was tested, and the “tubulin polymerization end-point dOD” value was -24.1%. With `Cc1cc2nc(/C=C/c3ccsc3)sc2cc1C` the “tubulin polymerization end-point dOD” value was 237%. For `CCc1ccccc1NC(=S)N(CCCO)Cc1cc2cc(C)cc(C)c2[nH]c1=O`, the “tubulin polymerization end-point dOD” value was -51.6%. In the case of `CCC1c2ccsc2CC[NH+]1Cc1ccc(N2CCCC2=O)cc1` (stereo not given), the “tubulin polymerization end-point dOD” value is reported as -43.7%. In the case of `O=c1[nH]c(CSc2nnc(C3CC3)n2C2CC2)nc2sc(-c3ccccc3)cc12`, the “tubulin polymerization end-point dOD” value is reported as 31.8%. In the case of `O=C(Nc1nc2ccccc2[nH]1)c1cccc2ccccc12`, the “tubulin polymerization end-point dOD” value is reported as -76.4%. For `COc1ccc2cc(CNc3ncnc4[nH]ncc34)ccc2c1`, the “tubulin polymerization end-point dOD” value was -12.6%. `O=C(Nc1ccc2c(c1)OCCO2)C(=O)Nc1cccc2ncccc12` was tested, and the “tubulin polymerization end-point dOD” value was -9.86%. `Cc1ccc(/C=N/NC(=O)C2COc3ccccc3O2)s1` (stereo not given) was tested, and the “tubulin polymerization end-point dOD” value was 5.76%. In the case of `COc1cccc(/C=C(/Cl)c2nc3cc(OC)c(OC)cc3c(=O)[nH]2)c1`, the “tubulin polymerization end-point dOD” value is reported as 42.1%. For `Cc1cc2cc3c(cc2nc1SCC(=O)Nc1ccccc1C(F)(F)F)OCO3`, the “tubulin polymerization end-point dOD” value was -12.8%. `O=C(Nc1ccc(N2CCc3sccc3C2)nc1)c1ccccc1F` was tested, and the “tubulin polymerization end-point dOD” value was -40.4%. `Cc1ccc2nc(NC(=O)c3cc(Br)c[nH]3)sc2c1` was tested, and the “tubulin polymerization end-point dOD” value was -51.9%. For `O=c1[nH]c(/C=C\c2ccccc2)nc2ccccc12`, the “tubulin polymerization end-point dOD” value was 40.5%. With `O=C(Nc1ccc2c(c1)OCCO2)C(=O)Nc1cccc2cccnc12` the “tubulin polymerization end-point dOD” value was 76%. With `C=CCOc1ccccc1NC(=O)c1cc(-c2c(C)nn(C)c2C)n[nH]1` the “tubulin polymerization end-point dOD” value was -31.9%. For `Cc1cnc(C(=O)Nc2ncc(Cc3cccc(C)c3Cl)s2)cn1`, the “tubulin polymerization end-point dOD” value was -85.7%. `COc1cc(C(=O)Nc2ccc3c(c2)CCN3C(C)=O)cc2c1OCCO2` was tested, and the “tubulin polymerization end-point dOD” value was -17%. `Cc1ccccc1/C=N/N=C1\NC(=O)C(Cc2ccccc2C)S1` (stereo not given) was tested, and the “tubulin polymerization end-point dOD” value was -10.8%. `CCc1nnc(NC(=O)CSc2cc(C)c3cc(C)cc(C)c3n2)s1` was tested, and the “tubulin polymerization end-point dOD” value was 19.7%. With `COc1cc2c(cc1OC)C(c1cccs1)[NH+](CC(O)c1ccccc1)CC2` (stereo not given) the “tubulin polymerization end-point dOD” value was -40.4%. In the case of `Cc1cc2cc3c(cc2nc1SCC(=O)NC(C)(C)C)CCC3`, the “tubulin polymerization end-point dOD” value is reported as 63.4%. `Cc1cc(C(=O)Nc2nc3cc4c(cc3s2)OCCO4)c2c(C)nn(C)c2n1` was tested, and the “tubulin polymerization end-point dOD” value was 28.4%. In the case of `O=C1NC(c2c(-c3ccccc3)[nH]c3ccccc23)Nc2ccccc21` (stereo not given), the “tubulin polymerization end-point dOD” value is reported as -92.1%.
